Screening data (PubChem)
IDE exosite FP = exo-site inhibitors of human insulin-degrading enzyme; P14735; purified IDE, FL-6b probe fluorescence polarization; active compounds read low; z-score at 20 µM; 6.3% of 17,000 active; AID 1259349;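 active = z-score of -3 or lower, meaning strong loss of probe binding signal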;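 also: His-tagged human IDE residues 42-1019 made in E. coli with 30 nM FL-6b probe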
Target sequence (P14735 42-1019 limits assumed): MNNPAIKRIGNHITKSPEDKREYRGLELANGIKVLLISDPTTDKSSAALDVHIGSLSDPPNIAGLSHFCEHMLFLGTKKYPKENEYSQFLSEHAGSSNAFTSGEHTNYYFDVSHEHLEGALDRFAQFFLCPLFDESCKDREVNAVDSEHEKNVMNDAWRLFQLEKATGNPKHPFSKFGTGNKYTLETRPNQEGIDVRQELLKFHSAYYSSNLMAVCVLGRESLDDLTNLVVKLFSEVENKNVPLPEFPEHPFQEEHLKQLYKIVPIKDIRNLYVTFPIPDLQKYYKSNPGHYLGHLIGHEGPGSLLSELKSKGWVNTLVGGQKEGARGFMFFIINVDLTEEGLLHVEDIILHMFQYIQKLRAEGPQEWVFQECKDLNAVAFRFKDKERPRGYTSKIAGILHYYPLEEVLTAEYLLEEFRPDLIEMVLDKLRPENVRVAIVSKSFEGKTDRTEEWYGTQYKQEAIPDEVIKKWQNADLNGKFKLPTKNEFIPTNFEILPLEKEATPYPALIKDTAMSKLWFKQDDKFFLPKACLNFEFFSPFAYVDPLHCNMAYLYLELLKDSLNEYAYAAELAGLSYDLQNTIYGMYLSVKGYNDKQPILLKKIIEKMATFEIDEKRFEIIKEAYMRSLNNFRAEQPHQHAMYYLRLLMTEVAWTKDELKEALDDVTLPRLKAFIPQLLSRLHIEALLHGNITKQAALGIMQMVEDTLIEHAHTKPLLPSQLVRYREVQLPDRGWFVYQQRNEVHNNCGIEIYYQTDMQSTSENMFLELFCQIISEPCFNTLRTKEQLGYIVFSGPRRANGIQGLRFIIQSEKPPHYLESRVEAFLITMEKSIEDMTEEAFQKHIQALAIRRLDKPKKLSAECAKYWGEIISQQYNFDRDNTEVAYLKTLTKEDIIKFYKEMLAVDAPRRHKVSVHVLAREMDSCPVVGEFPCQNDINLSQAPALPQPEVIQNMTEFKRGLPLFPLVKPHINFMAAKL
* marks the source's active call; other numbers are inactive results; ! = repeats disagree. Only a selection was taken, and hits are over-represented in it overall.

SMILES	IDE exosite FP
CN1C(=O)c2cc(NC(=O)Nc3ccccc3Cl)ccc2OC[C@@H]2O[C@H](CC(=O)NCCCN3CCOCC3)CC[C@@H]21	-4.65*
CCS(=O)(=O)N1CC(=O)N2[C@H](CO)[C@@H](c3ccc(C#CCc4ccccc4)cc3)[C@@H]2C1	1.73
OC[C@H]1[C@@H](c2ccc(-c3cccc(F)c3)cc2)[C@H]2CN(Cc3cncnc3)CCCCN21	1.45
COc1cccc(CN2CCCCN3[C@@H](CO)[C@@H](c4ccc(-c5ccccc5OC)cc4)[C@@H]3C2)c1	-1.52
C[C@H]1CN([C@@H](C)CO)C(=O)c2cc(-c3cccc(C#N)c3)cnc2O[C@H]1CN(C)C(=O)C1CCOCC1	-0.968
COc1cccc(-c2ccc([C@H]3[C@H]4CN(C(=O)C5CCOCC5)CC(=O)N4[C@H]3CO)cc2)c1	-0.851
COc1ccc(-c2ccc([C@H]3[C@H](CO)N4C(=O)CN(C(=O)C5CCOCC5)C[C@@H]34)cc2)cc1	-1.15
O=C(Nc1ccccc1)N1CCCCN2[C@H](CO)[C@@H](c3ccc(C#Cc4cccnc4)cc3)[C@H]2C1	2.07
O=C(NCCCN1CCOCC1)[C@@H]1[C@@H](CO)[C@@H]2Cn3c(ccc(C4=CCCCC4)c3=O)[C@H]1N2	-0.305
CCCNC(=O)N1CC(=O)N2[C@@H](CO)[C@@H](c3ccc(C#Cc4cccc(F)c4)cc3)[C@@H]2C1	2.6
C[C@@H]1CN([C@@H](C)CO)C(=O)c2cc(N(C)C)ccc2O[C@@H]1CN(C)Cc1ccc(Oc2ccccc2)cc1	-1.4
CO[C@H](CN(C)Cc1nccs1)[C@H](C)CN([C@H](C)CO)S(=O)(=O)c1ccc(F)cc1	-0.658
Cc1ccccc1-c1ccc([C@@H]2[C@H](CO)N3CCCCN(C(=O)Nc4ccccc4)C[C@@H]23)cc1	-5.05*
CCCNC(=O)N1CC(=O)N2[C@H](CO)[C@H](c3ccc(C#Cc4ccccc4)cc3)[C@@H]2C1	-9.58*
CC(=O)N1[C@H](CNC(=O)C2CC2)[C@H](c2ccc(-c3ccc(F)cc3)cc2)[C@@H]1CO	0.0698
COc1ccccc1-c1ccc([C@@H]2[C@H](C#N)N(C(=O)C3CC3)[C@H]2CO)cc1	-5.92*
CCC(=O)N1CCCCN2[C@@H](CO)[C@@H](c3ccc(C#Cc4ccccc4F)cc3)[C@@H]2C1	-8.15*
COc1ccccc1NC(=O)N1CCCCN2[C@H](C1)[C@@H](c1ccc(-c3cccc(C)c3)cc1)[C@@H]2CO	-2.57
COc1ccc2c3c([nH]c2c1)[C@@H](CO)N(Cc1ccccn1)CC31CN(Cc2cccc(F)c2)C1	0.644
COc1cccc(-c2ccc([C@@H]3[C@@H](CO)N4CCCCN(S(=O)(=O)c5cccs5)C[C@H]34)cc2)c1	0.672
O=C(Nc1cc(F)ccc1F)N1CC(=O)N2[C@@H](CO)[C@@H](c3ccc(C#CC4CCCCC4)cc3)[C@@H]2C1	0.969
C[C@@H]1CN([C@H](C)CO)C(=O)c2ccccc2-c2ccccc2CO[C@H]1CN(C)C(=O)c1cc(Cl)cc(Cl)c1	0.345
COc1ccc(C#Cc2ccc([C@@H]3[C@@H](CO)N4C(=O)CN(C(=O)c5ccc(F)cc5)C[C@H]34)cc2)cc1	-0.0524
CCC(=O)N1[C@H](CNC(=O)COC)[C@@H](c2ccc(-c3ccccc3)cc2)[C@@H]1CO	-3.46*
CCCC#Cc1ccc([C@@H]2[C@@H](CO)N3C(=O)CN(C(=O)CN4CCOCC4)C[C@H]23)cc1	1.81
SMILES	IDE exosite FP
CCC(=O)N1CC2(CCN(Cc3ccccc3Cl)CC2)c2c([nH]c3cc(OC)ccc23)[C@H]1CO	0.607
CC(C)CC#Cc1ccc([C@@H]2[C@@H](CO)N3C(=O)CN(C(=O)Nc4cc(F)ccc4F)C[C@H]23)cc1	0.748
COc1cccc(S(=O)(=O)N2CCCCN3[C@H](CO)[C@H](c4ccc(C#CCC(C)C)cc4)[C@H]3C2)c1	0.697
CN1CCCCN2[C@H](CO)[C@@H](c3ccc(C#Cc4ccccc4F)cc3)[C@H]2C1	-4.72*
OC[C@@H]1[C@H](c2ccc(-c3cccnc3)cc2)[C@H]2CN(CC3CC3)CCCCN12	0.703
O=C(C1CCOCC1)N1CC(=O)N2[C@@H](CO)[C@@H](c3ccc(C#Cc4cccc(F)c4)cc3)[C@@H]2C1	-4.76*
O=C(c1ccc(F)cc1)N1CCCCN2[C@H](CO)[C@H](c3ccc(-c4ccccc4)cc3)[C@H]2C1	-0.34
COc1ccc(S(=O)(=O)N2C[C@@H](O)COC[C@@H]3O[C@@H](CC(=O)N[C@@H]4CCN(Cc5ccccc5)C4)CC[C@H]32)cc1	-0.956
O=C(C1CCC1)N1C[C@@H]2[C@H](c3ccccc31)[C@H](CO)N2Cc1ccccc1	0.776
COc1cccc(NC(=O)N2CC(=O)N3[C@@H](CO)[C@H](c4ccc(C#CCC5CCCC5)cc4)[C@@H]3C2)c1	-0.0162
O=S(=O)(c1ccccc1F)N1CCCCN2[C@@H](CO)[C@@H](c3ccc(-c4cccnc4)cc3)[C@@H]2C1	-12.8*
O=C(Nc1ccccc1F)N1[C@@H]2CNC[C@H]1C2c1ccc(-c2ccncc2)cc1 (stereo not given in full)	1.78
COc1ccc(NC(=O)N2CCCCN3[C@H](CO)[C@@H](c4ccc(-c5ccccc5C)cc4)[C@@H]3C2)cc1	0.547
CO[C@H](CN(C)C(=O)Nc1ccc(Cl)cc1)[C@H](C)CN(Cc1ccccc1Cl)[C@@H](C)CO	1.49
C[C@H](CO)N1C[C@H](C)[C@@H](CN(C)Cc2ccc(Cl)c(Cl)c2)OCCCC[C@H](C)Oc2ccc(NS(=O)(=O)c3cccs3)cc2C1=O	1.11
N#C[C@H]1[C@H](c2ccc(-c3ccccc3F)cc2)[C@H](CO)N1C(=O)C1CC1	-2.39
CO[C@H]1CC[C@H]2CCOc3c(C#N)cccc3C(=O)N(C)C[C@H](OC)[C@@H](C)C(=O)N(C)C[C@@H]1O2	-0.658
O=C(Nc1ccc2c(c1)OCO2)N1[C@@H]2CNC[C@H]1C2c1ccc(-c2ccncc2)cc1 (stereo not given in full)	-3.2*!
O=C1CN(S(=O)(=O)Cc2ccccc2)C[C@H]2[C@H](c3ccc(C#Cc4ccccc4)cc3)[C@@H](CO)N12	0.579
O=C(C1CC1)N1CC(=O)N2[C@H](CO)[C@H](c3ccc(-c4ccccc4F)cc3)[C@@H]2C1	1.2
COc1ccccc1NC(=O)N1CCCCN2[C@@H](CO)[C@H](c3ccc(-c4cccc(C)c4)cc3)[C@@H]2C1	-2.81
O=C(C1CCC1)N1CC(=O)N2[C@H](CO)[C@H](c3ccc(C#Cc4cccc(F)c4)cc3)[C@@H]2C1	-2.8
O=C(NC1CCCC1)N1CC(=O)N2[C@H](C1)[C@@H](c1ccc(-c3ccc(F)cc3)cc1)[C@@H]2CO	1.21
O=C(c1ccc2c(c1)OCO2)N1CCCCN2[C@H](C1)[C@@H](c1ccc(-c3ccccc3)cc1)[C@@H]2CO	0.764
COc1ccccc1-c1ccc(C2[C@H]3CNC[C@@H]2N3C(=O)Nc2ccccc2F)cc1 (stereo not given in full)	-10.7*
C/C=C/c1ccc([C@H]2[C@@H](CO)N(C(C)=O)[C@@H]2CN(CC)C(=O)CN(C)C)cc1	-0.228
COc1ccc2c3c([nH]c2c1)[C@@H](CO)N(Cc1ccccc1F)CC31CN(CC2CC2)C1	-1.39
COCC(=O)Nc1ccc2c(c1)[C@H]1C[C@H](CC(=O)N[C@@H](C)c3ccccc3)O[C@@H](CO)[C@H]1O2	0.874
COc1ccc2c3c(n(C)c2c1)[C@H](CO)N(C(=O)c1ccc(F)cc1)CC31CN(C(=O)Nc2ccc(F)cc2)C1	0.137
O=C(c1cccc(F)c1)N1CC(=O)N2[C@H](C1)[C@H](c1ccc(-c3cccnc3)cc1)[C@@H]2CO	2.17
